Source: PubChem BioAssay AID624170 (National Center for Advancing Translational Sciences (NCATS), 2012)
About 850 (0.21%) of roughly 410,000 compounds were called active. Another 2% or so got no clear call; they are omitted. Calls follow the shape of the dose curve; as a rule, active = well fitted inhibition curve with a large enough effect; inconclusive = small, poorly fitted or top-dose-only effect, or another doubt; inactive = no such curve, though single readings can be large or run the other way. Many of the other results were omitted from the sample, so actives are more common in it than they were. Square brackets hold non-standard residues; d marks the D form. Side chains are listed from the residue outwards. Peptide text beside a SMILES is read from it. * marks the point of attachment. X1 = CCC(C)C(N)C1=NC(C(=O)*)CS1; Orn = NCCC[CH](N)C(=O)O

Molecular target: Glutaminase kidney isoform, mitochondrial (Homo sapiens) (UniProt O94925)
Sequence (O94925 whole entry, looked up, canonical isoform): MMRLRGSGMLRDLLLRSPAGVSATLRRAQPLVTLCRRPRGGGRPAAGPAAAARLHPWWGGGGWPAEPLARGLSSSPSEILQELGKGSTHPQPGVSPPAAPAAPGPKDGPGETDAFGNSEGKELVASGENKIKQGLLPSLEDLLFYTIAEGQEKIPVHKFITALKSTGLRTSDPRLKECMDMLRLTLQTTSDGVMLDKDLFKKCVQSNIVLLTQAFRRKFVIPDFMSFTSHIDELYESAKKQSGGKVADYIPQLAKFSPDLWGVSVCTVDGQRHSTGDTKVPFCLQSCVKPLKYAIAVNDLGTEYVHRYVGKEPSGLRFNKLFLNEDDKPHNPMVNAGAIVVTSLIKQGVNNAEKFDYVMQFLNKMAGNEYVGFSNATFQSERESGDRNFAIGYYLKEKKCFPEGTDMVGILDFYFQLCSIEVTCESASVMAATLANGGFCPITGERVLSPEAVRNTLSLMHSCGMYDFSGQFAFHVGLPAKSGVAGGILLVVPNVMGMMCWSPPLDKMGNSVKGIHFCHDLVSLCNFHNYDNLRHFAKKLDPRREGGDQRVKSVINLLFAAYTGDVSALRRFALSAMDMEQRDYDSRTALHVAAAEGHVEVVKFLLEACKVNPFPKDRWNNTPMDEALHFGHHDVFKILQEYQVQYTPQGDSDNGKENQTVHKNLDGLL
Assay: qHTS for Inhibitors of Glutaminase (GLS)
Conditions: GLS enzymatic activity, qHTS titration; series mostly up to 45.5 µM; activity change, negative = inhibition: at the top concentration
From the text: Glutaminase (GLS) catalyzes the hydrolysis of glutamine into glutamate and ammonia. It plays a critical role in glutaminolysis, which is an important energy source for proliferating cells. It was shown that c-Myc, an oncogenic transcription factor known to regulate microRNAs and to stimulate cell proliferation, increases glutamine metabolism by stimulating the expression of GLS via direct suppression of miR23a and miR23b.
GLS is also thought to play a pathogenic role on HAD using a human HIV-1 infected macrophage system. […] GLS inhibition limits glutamate release and provides neuroprotection against HIV-1 infected macrophages.
The overall goal of this project is to identify small molecule inhibitors of GLS through quantitative high throughput screening (qHTS) of the MLSMR. A validated potent and selective inhibitor can be used as a tool molecule to further study the pharmacology of its target as well as explore its potential therapeutic application in cancer and inflammatory neurological disorders, such as HIV1-associated dementia (HAD) and multiple sclerosis.
NIH Chemical Genomics Center [NCGC]
NIH Molecular Libraries Probe Centers Network [MLPCN]
Assay Submitter (PI): Barbara S. Slusher, Johns Hopkins University
Three 3 uL of hKGA is dispensed into black well 1536-well plates in 45 mM KH2PO4 (pH 8.2), 0.02% Tween-20. Then 23 nL of compounds are added through pin tool transfer. To this, 1 uL of 1mM L-Glutamine and 1 uL of a solution of L-Glutamateoxidase, HRP, Amplex red are added. Plate is centrifuged for 25 sec before an initial fluorescence read is obtained on the ViewLux, after 30 min of RT incubation, the final read is taken on the ViewLux.
% is scaled to controls: 0 for no effect and ±100 for the full control effect; potency is read from the fitted curve at half-maximal effect.

Potency, active:
FC(F)(F)C1CCCN(c2nsc3ccccc23)C1 (stereo not drawn) 7.94 µM
Nc1ccc2nc3c(=O)[nH]c(=S)[nH]c3nc2c1 3.16 µM
C=C1c2c(Cl)ccc(O)c2C(O)=C2C(=O)[C@]3(O)C(O)=C(C(N)=O)C(=O)[C@@H](N(C)C)[C@@H]3[C@@H](O)C12 (stereo partly drawn) 10 µM
CCN1C(=O)c2cccc3c(S(=O)(=O)Nc4ccccc4O)ccc1c23 11.2 µM
C=C(C)C(=O)Nc1cccc(C2=NOC3(C2)C[C@H](C(N)=O)N(C(=O)C(c2ccccc2)c2ccccc2)C3)c1 (stereo partly drawn) 14.1 µM
CCOc1ccc(-n2c(O)c(/C=N/Nc3nnc(C)c(=O)[nH]3)c3ccccc3c2=O)cc1 10 µM
C=Cc1ccc(C(=O)N2CCCC(CCC(=O)N3CCN(c4ccccn4)CC3)C2)cc1 (stereo not drawn) 17.8 µM
CCOc1cccc(/C=N/N2C(=O)CSC2=S)c1O 10 µM
CCOC(=O)CSc1nc2c(c(=O)n(Cc3ccccc3Cl)c(=O)n2C)n1C 7.94 µM
COc1cccc(-n2c(SCC(=O)NC3CCCCC3)nc3n[nH]c(C)c3c2=N)c1 10 µM
CC(C)OCCCNc1nc2c(c(=O)n(Cc3ccccc3F)c(=O)n2C)n1C 12.6 µM
O=C(O)/C=C/C(=O)NNc1ccc([N+](=O)[O-])cc1 11.2 µM
CCOc1ccc(-n2c(O)c(/C=N/Nc3nc(C)cc(C)n3)c3ccccc3c2=O)cc1 11.2 µM
C=CC1=C(C(=O)O)N2C(=O)[C@@H](NC(=O)/C(=N\OCC(=O)O)c3csc(N)n3)[C@H]2SC1 12.6 µM
O=C(O)c1cccc(S(=O)(=O)Nc2ccc(O)cc2Sc2nc3ccccc3s2)c1 14.1 µM

Potency, inactive:
O=C1C(c2[nH]c3ccccc3c2O)=Nc2ccccc21

Activity change, negative = inhibition, inactive:
NC(=O)C(=O)N/N=C/c1ccc([N+](=O)[O-])o1 -7.32%
Cn1c(=O)c2c(nc(NCCc3ccccc3)n2Cc2ccccc2Br)n(C)c1=O 4.52%
Cc1cccc(NC(=O)CSc2nc(-c3ccco3)cc(C(F)(F)F)n2)c1C 8.96%
COc1ccc2oc(C(=O)NCC(Cc3ccccc3)N(C)C)c(C)c2c1 (stereo not drawn) 11%
CCOC(=O)Nc1ccc2c(c1)N(C(=O)CCCl)c1ccccc1[S@]2=O -1.48%
O=C(Nc1ccc(O)cc1)c1ccccc1O 18.9%
COc1nc(NC2CCCCC2)nc(N2CCCCCC2)n1 -4.19%
COc1cc(OC)cc(C(=O)Nc2cc3nn(-c4ccccc4)nc3cc2Cl)c1 -7.39%
COc1ccc(NC(=O)c2sc3nc[nH]c(=O)c3c2C)cc1 -11%
Cc1cc(NC(=O)c2cccc(Cl)c2)ccc1-c1cc2ccccc2oc1=O -8.99%
O=S(O)CNc1ccc(S(=O)(=O)c2ccc(NCS(=O)O)cc2)cc1 -9.19%
COC(=O)[C@@H]1CC2=CC(=O)CC[C@]2(C)[C@@]23O[C@@H]2C[C@@]2(C)[C@@H](CC[C@@]24CCC(=O)O4)[C@H]13 11.8%
COc1ccc(Br)cc1CNC(=O)c1cc(=O)[nH]c2ccc(S(=O)(=O)N3CCCC3)cc12 -6.81%
COc1ccc(CCNC(=O)CCCCn2c(=O)c3ccccc3n(Cc3ccccc3)c2=O)cc1OC -3.74%
COc1cc(NC(=O)c2nn(-c3ccc(C)cc3)c(=O)c3c2c2ccccc2n3C)cc(OC)c1OC -5.7%
O=C(Nc1cccc(Cl)c1)c1csnn1 -8.09%
O=C(OCc1ccccc1)c1ccc(O)cc1 16.9%
CCOC(=O)c1ccccc1NC(=O)CCc1c(C)nc2c(c1C)c(=O)n(C)c(=O)n2C -6.2%
NNc1nnc(NN)c2ccccc12 18.4%
O=C(Nc1ccc(Oc2ccccc2)cc1)C1CCN(S(=O)(=O)c2ccc(Cl)cc2)CC1 -5.18%
CCOc1cc(/C=N/n2cnnc2)c(Br)cc1O 27.6%
CCN(CC)S(=O)(=O)c1ccc2c3c(cccc13)C(=O)S2 -7.06%
N#C/C(=C\c1cccc(F)c1)c1nc(-c2cc3c(ccc4ccccc43)oc2=O)cs1 9.66%
Cc1ccc(CSc2nc3ccsc3c(=O)n2CCC(C)C)cc1 6.64%
C=CCn1c(Cn2nnc3ccccc32)nnc1SCC(=O)N/N=C/c1cc(Br)cc(OC)c1O 28.5%
CCCC[C@H]1C(=O)N(c2ccccc2)N(c2ccc(O)cc2)C1=O -6.67% [at 20 µM]
CCC(C)Nc1oc(-c2ccc(COc3ccc(Cl)cc3)o2)nc1C#N (stereo not drawn) 11.6%
CC1(C)[C@H](O[C@H]2O[C@H](C(=O)O)[C@@H](O)[C@H](O)[C@H]2O[C@@H]2O[C@H](C(=O)O)[C@@H](O)[C@H](O)[C@H]2O)CC[C@@]2(C)[C@H]1CC[C@]1(C)[C@H]2C(=O)C=C2[C@H]3C[C@@](C)(C(=O)O)CC[C@]3(C)CC[C@]21C 14.9%
CCOc1ccc(NC(=O)c2c(NC(=O)Cc3ccccc3)sc3c2CCC(C)C3)cc1 (stereo not drawn) -27.7%
Cc1c(O)cc2c(c1C)O[C@](C)(CCC[C@H](C)CCC[C@H](C)CCCC(C)C)CC2 1.97%
CCC(CCC(C)C1CCC2C3CC=C4CC(O)CC[C@@]4(C)C3CC[C@@]12C)C(C)C (stereo partly drawn) 0.242%
O=C(CCSCc1ccccc1F)N1CCN(c2ccc(Cl)cc2)CC1 0.607%
Cn1c(=O)n(Cc2c(F)cccc2Cl)c(=O)c2c1nc1n2CCN1c1ccc(F)cc1 0.648%
Cc1nc2nc(SCC(=O)NC3CCC(C)CC3)nn2c(C)c1Cc1ccccc1Cl (stereo not drawn) -5.16%
CCOC(=O)C1=CCC2C(=O)N(Cc3ccccc3)C(=O)C12 (stereo not drawn) 5.61%
FC(F)(F)COc1nc(N2CCCCC2)nc(N2CCNCC2)n1 -3.1%
CCN1C(=O)c2ccccc2S(=O)c2ccc(C(=O)NCc3ccc(F)cc3)cc21 (stereo not drawn) -0.753%
COc1ccc(-c2ccc(=O)n(CC(=O)Nc3ccc(Br)cc3F)n2)cc1 -2.19%
CC(=O)OC1C([N+]2(C)CCCCC2)C[C@H]2C3CC[C@H]4C[C@H](OC(C)=O)C([N+]5(C)CCCCC5)CC4(C)C3CCC12C (stereo partly drawn) 4.13%
O=C(O)CCC(=O)O -1.49%
COc1ccc(N2CCN(S(=O)(=O)CCNC(=O)C(c3ccccc3)c3ccccc3)CC2)cc1 6.36%
O=C(O)CC(Cc1ccccc1)C(=O)Nc1ccc([N+](=O)[O-])cc1 (stereo not drawn) 1.28%
CCC[C@H]1C(=O)N2C(N(C)C)=Nc3ccc(C)cc3N2C1=O -12.6% [at 20 µM]
CCCN(CC)[C@@H](CC)C(=O)Nc1c(C)cccc1C 3.2%
O=C(O)CCCCC(=O)O -1.94%
O=C1c2c(O)cccc2[C@@H]([C@@H]2O[C@H](CO)[C@@H](O)[C@H](O)[C@H]2O)c2cc(CO)cc(O)c21 -1.67%
CC(C)CCN(C(=O)Nc1ccc(Cl)c(Cl)c1)C(C)c1cccs1 (stereo not drawn) 6.32%
CC(NC(=O)CCc1cn(Cc2ccccc2Cl)c2ccccc12)c1ccccc1 (stereo not drawn) -0.697%
COc1cc([C@@H]2c3cc4c(cc3[C@@H](O[C@@H]3O[C@@H]5CO[C@@H](C)O[C@H]5[C@H](O)[C@H]3O)[C@H]3COC(=O)[C@H]23)OCO4)cc(OC)c1OP(=O)(O)O -14.1%
COc1cc(C(=O)N2CCC(c3ccncc3)CC2)cc(OC)c1OC -16%
O=C1CSC(=S)N1/N=C/c1ccc(O)c([N+](=O)[O-])c1 -1.11%
COc1ccc(C2(C#N)CCC(C(=O)O)CC2)cc1OC1CCCC1 (stereo not drawn) 86.3%
COc1ccc(OC)c(NC(=O)CSc2nc3cccnc3n2C)c1 -1.35%
CCCc1c2oc(C(=O)O)cc(=O)c2cc2c(=O)cc(C(=O)O)n(CC)c12 -0.467%
Cc1ccc(Cn2c(CNC(=O)Cc3cccc(C)c3)nc3cccnc32)cc1 1.55%
CCC(C)C(N)C1=NC(C(=O)NC(CC(C)C)C(=O)NC(CCC(=O)O)C(=O)NC(C(=O)NCCCCC2NC(=O)C(CC(N)=O)NC(=O)C(CC(=O)O)NC(=O)C(Cc3cnc[nH]3)NC(=O)C(Cc3ccccc3)NC(=O)C(C(C)CC)NC(=O)C(CCCN)NC2=O)C(C)CC)CS1 (stereo not drawn) (cyclo(DNK([Ile-Glu-Leu-X1])[Orn]IFH); configuration not given here) 5.57%
CC1(C)O[C@@H]2C[C@@H]3[C@H]4C[C@@H](F)C5=CC(=O)C=C[C@]5(C)[C@@]4(F)[C@@H](O)C[C@]3(C)[C@]2(C(=O)CO)O1 -9.75%
CC(C)(C)C(=O)NCCCNc1ccc([N+](=O)[O-])cc1 -9.97%
CCOC(=O)Nc1ccc2c(c1)N(C(=O)CN1CCN3CCCC3C1)c1ccccc1CC2 (stereo not drawn) 0.588%
Cc1cc(C)c2c(c1)c(C)cc1nnc(SCC(=O)NCc3ccco3)n12 -0.984%
CCCCC(=O)OCC(=O)[C@H]1[C@H](C)C[C@@H]2[C@@H]3C[C@@H](F)C4=CC(=O)C=C[C@]4(C)[C@@]3(F)[C@@H](O)C[C@@]21C -8.67%
COc1ccc(CCC(=O)NCCc2csc(-c3ccc(Cl)cc3)n2)cc1 2.21%
COc1cc(C[C@H]2NCCc3cc(O)c(O)cc32)cc(OC)c1OC 20%
CC(O)COc1ccccc1 (stereo not drawn) -9.16%
CO[C@H]1C[C@@H](O[C@@H]2[C@@H](C)O[C@@H](O[C@@H]3/C(C)=C/CC4C[C@@H](C[C@]5(C=C[C@@H](C)[C@H](C6CCCCC6)O5)O4)OC(=O)[C@@H]4C=C(C)[C@@H](O)[C@H]5OC/C(=C\C=C\[C@@H]3C)[C@]54O)C[C@H]2OC)O[C@@H](C)[C@@H]1O -20%
COc1ccc(CNC(=O)C(Cc2ccccc2)n2cccc2)cc1 (stereo not drawn) -3.68%
Cn1cnc2c1c(=O)n(Cc1ccccc1C#N)c(=O)n2C -19%
CCc1cc2c(cc3c(=O)n(CC(=O)N4CCN(c5cc(Cl)ccc5C)CC4)ncn32)s1 2.45%
CC[C@]1([C@H]2O[C@@H]([C@@H]3O[C@](O)(CO)[C@@H](C)C[C@H]3C)C[C@H]2C)CC[C@@H]([C@]2(C)CC[C@@]3(C[C@@H](O)[C@@H](C)[C@@H]([C@H](C)[C@H](OC)[C@H](C)C(=O)O)O3)O2)O1 0.877%
Cc1cc2nc(NC(=O)c3ccc(S(=O)(=O)N4CCOCC4)cc3)sc2cc1C -6.57%
Cc1ccccc1NC(=O)c1cc2c([nH]c1=O)CC(C)(C)CC2=O -24%
Cn1c(=O)c2c(nc(NCCNC(=O)c3ccco3)n2Cc2ccccc2F)n(C)c1=O -2.17%
